Rows were chosen to be rich in hits. Some 2.3% of all compounds tested hit in one or more screens of this group.
CHT inh: inhibitors of human choline transporter CHT. CHT-expressing cells, membrane potential dye, choline response; active compounds read low. B-score at 10 µM. 310,000 compounds, 0.86% hits;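 active = B-score over 3 SD under the library average, and starting fluorescence ratio not unusually high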;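 also: choline stimulus applied at its EC90 after an EC20 pre-addition; B-score computed on integrated fluorescence ratio after choline addition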
TMEM16A inh: TMEM16A chloride channel inhibitors, primary screen, cell-based, HTS. HEK293 TMEM16A/YFP iodide influx fluorescence, ionomycin. AID 588511, 2011. Anoctamin-1 (Mus musculus), Q8BHY3. 310,000 compounds, 1.2% hits. normalized B-score (activity score, 25-100; higher = stronger inhibition) at 10 µM;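 active = ratio plate-corrected score three or more library SD toward inhibition, starting fluorescence score within five deviations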;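 also: score derived from kinetic fluorescence span divided by baseline fluorescence per well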
CHT PAM: CHT positive allosteric modulators, primary screen, cell-based, membrane potential dye, choline EC20; High affinity choline transporter 1 (Homo sapiens), Q9GZV3; 310,000 compounds, 0.49% hits; B-score at 10 µM; CHT-expressing cells; active compounds read high; LV-AA mutant CHT in HEK293 cells;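 active = initial fluorescence not abnormally high and integrated response B-score, plate-corrected, over 3 SD above library mean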
TMEM16A act: TMEM16A chloride channel activators or potentiators, primary screen, cell-based, HTS | 340,000 compounds, 0.3% hits | AID 623877, 2012 | B-score at 10 µM | HEK293 TMEM16A/YFP-H148Q/I152L, iodide quench fluorescence; active compounds read low;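 active = fluorescence-ratio B-score plate-corrected deviation score at least 3 library SD below zero, with starting fluorescence score within 5 deviations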;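 also: channel opened by trigger with iodide after compound preincubation; score built on the fluorescence ratio of max minus min over baseline; more negative score means more quench and so TMEM16A activation or potentiation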
TMEM16A reconf: TMEM16A chloride channel inhibitors, confirmation, cell-based, re-confirmation. shares compounds with TMEM16A inh. HEK293 TMEM16A/YFP-H148Q, iodide quench fluorescence; ionomycin added to raise cell calcium. inhibition, % at 10 µM. 2,300 compounds, 39% hits. AID 652189, 2013;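 active = mean duplicate percent inhibition, scaled so buffer wells are 0 and the reference blocker 100, over three buffer SD above buffer mean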
TMEM16A Ca cntr: calcium mobilization in TMEM16A/YFP HEK293 cells, confirmation, counter-screen for TMEM16A inhibitor project; shares compounds with TMEM16A inh; Fluo4 calcium mobilization; calcium response (% of ionomycin), % at 10 µM; 2,300 compounds, 2% hits; AID 652231, 2013;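 active = duplicate-averaged calcium signal over 20% of the ionomycin maximum, relative to buffer baseline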;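 also: each well's signal is peak minus trough fluorescence divided by its pre-addition baseline; 0% = buffer wells and 100% = ionomycin wells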
Parental YFP cnt: iodide YFP quench changes in parental YFP-HEK293, counter-screen for TMEM16A inhibitor project, cell-based; shares compounds with TMEM16A inh; ionomycin; YFP ratio F(max-min)/F0 at 10 µM; 2,300 tested, under 10 active; AID 652233, 2013;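 active = yellow fluorescent protein signal ratio exceeding the buffer control mean by over 5 SD of those controls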;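 also: ratio is mean of duplicate wells from kinetic YFP trace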
ClC-1 inh: ClC-1 chloride channel inhibition, selectivity assay for TMEM16A inhibitor project, cell-based, voltage-dependent ClC-1. CHO ClC-1-YFP, iodide influx fluorescence quench; iodide control reads 0, buffer control 100. 2,300 tested, under 10 active. ratio percent, % at 10 µM. AID 652236, 2013. shares compounds with TMEM16A inh;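 active = duplicate-mean ratio percent above the mean of iodide-only control wells, which defines zero, plus 5 of their SD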;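 also: higher percent means stronger block of ClC-1 iodide influx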
Numbers without * were called inactive; i = inactive; · = no result given.

SMILES | CHT inh | TMEM16A inh | CHT PAM | TMEM16A act | TMEM16A reconf | TMEM16A Ca cntr | Parental YFP cnt | ClC-1 inh
CN(C)Cc1cc(O)c(CN(C)C)cc1O | i | i | i | i | i | i | -0.86 | -6
Cc1cc(C)n(CCCNC(=O)c2ccc(C)o2)n1 | · | · | · | i | · | · | · | ·
Cc1cccc(NC(=O)C2C(c3ccccc3)C2(Cl)Cl)c1 (stereo not given) | i | 100* | i | i | i | i | -0.91 | -10
CNc1ccccc1C(C)(C)c1cc(-c2cccc(OC)c2)no1 | i | 25* | i | i | 23%* | i | -0.85 | -4
CCOc1ccc2noc3c2c1C(=O)c1ccccc1-3 | i | i | i | i | · | · | · | ·
O=C(Nc1ccc(Oc2cccnc2)nc1)c1ccc(C(F)(F)F)cc1 | i | 25* | i | i | i | i | -0.97 | -8
CC(=O)NCc1ccc(S(=O)(=O)N2CCN(S(=O)(=O)c3ccc4ccccc4c3)CC2)cc1 | · | · | · | i | · | · | · | ·
CCOC(=O)C1CCN(C(=O)c2ccc(OCC(=O)Nc3cccc(C(F)(F)F)c3)c(OC)c2)CC1 | i | 25* | i | i | 28%* | i | -1.1 | -19
Cc1cc(=O)oc2cc(OCC(O)CN3CCN(c4ccccc4)CC3)ccc12 (stereo not given) | i | i | i | i | · | · | · | ·
CN(CC1COc2ccccc2O1)C(=S)Nc1ccccc1 (stereo not given) | i | i | i | i | · | · | · | ·
CC(Sc1nnc(Cc2ccccc2)o1)C(=O)NC1(C#N)CCCCC1 (stereo not given) | · | · | · | i | · | · | · | ·
O=C(Nc1nnc(CSCc2ccc(Cl)cc2)s1)c1cccc([N+](=O)[O-])c1 | i | 25* | i | i | i | i | -1.1 | -6
COc1cccc(NC(=O)c2ccccc2F)c1 | i | i | i | i | · | · | · | ·
CCOC(=O)c1c(NC(=O)CSc2nnc(Cc3ccccc3)o2)sc(C)c1C | i | 100* | i | i | i | i | -1.2 | 0
CC(C)CCN(C(=O)CNC(=O)c1ccco1)C(C(=O)NC1CCCCC1)c1ccco1 (stereo not given) | i | 25* | i | · | 19%* | i | -1.1 | -6
O=C(Nc1cccc(NC(=O)c2cccnc2)c1)c1cccnc1 | i | i | i | i | · | · | · | ·
CC(=O)Nc1ccc(SCc2csc(C)n2)cc1 | i | i | i | i | · | · | · | ·
CC(=O)NCCc1nc2ccccc2n1CCOc1cccc(C)c1 | i | i | i | i | · | · | · | ·
O=C(Nc1ccc(S(=O)(=O)N2CCOCC2)cc1)c1ccc(CN2CCc3ccccc3C2)cc1 | i | 100* | i | · | 50%* | i | -1.1 | -28
COC(=O)[C@]1(Cc2ccccc2)N[C@H](CN(C)S(=O)(=O)c2ccc(C(C)(C)C)cc2)[C@@H]2C(=O)N(C)C(=O)[C@@H]21 | · | · | · | i | · | · | · | ·
CCOC(=O)c1cn(Cc2ccccc2)c(C(=O)OC(C)(C)C)c1O | i | 100* | i | i | 32%* | i | -0.98 | -9
CCOc1ccc(NC(=O)CN(C)C(=O)c2ccc3nc(CC)c(CC)nc3c2)cc1OCC | i | i | i | i | · | · | · | ·
CCCCCc1cc(O)c2c(C)cc(=O)oc2c1 | i | 100* | i | i | 16%* | i | -0.97 | -8
CC(C)(C)C(=O)NC(=S)NNC(=O)c1ccncc1 | i | i | i | i | · | · | · | ·
COc1ccc(Cl)cc1C(=O)Nc1nc(C)cc(C)n1 | i | i | i | i | · | · | · | ·
SMILES | CHT inh | TMEM16A inh | CHT PAM | TMEM16A act | TMEM16A reconf | TMEM16A Ca cntr | Parental YFP cnt | ClC-1 inh
Cc1ccc(C)c(N2CCN(C(=O)c3ccc(N4CCOCC4)c([N+](=O)[O-])c3)CC2)c1 | i | i | i | i | · | · | · | ·
Cc1ccc(NC(=O)c2c(C(F)(F)F)nn(C)c2SCc2cccc(C(F)(F)F)c2)cc1C | i | 100* | i | i | i | i | -0.98 | -8
O=C(O)C(Cc1ccc(OS(=O)(=O)Cc2ccccc2)cc1)NS(=O)(=O)Cc1ccccc1 (stereo not given) | · | · | · | i | · | · | · | ·
Cc1ccc2[nH]c3c(NCc4ccco4)ncnc3c2c1 | i | 25* | i | i | 22%* | i | -1.1 | -20
C[C@@H]1CC[C@]2(C(=O)O[C@@H]3O[C@H](CO)[C@@H](O)[C@H](O)[C@H]3O)CC[C@]3(C)C(=CCC4[C@@]5(C)CC[C@H](O[C@@H]6OC[C@H](O)[C@H](O[C@@H]7O[C@H](CO)[C@@H](O)[C@H](O)[C@H]7O)[C@H]6O)C(C)(C)C5CC[C@]43C)C2[C@]1(C)O (stereo not given in full) | · | · | · | i | · | · | · | ·
O=C(CCNC(=O)c1ccc(Cl)cc1)Nc1cccc(S(=O)(=O)N2CCCCC2)c1 | · | · | · | i | · | · | · | ·
Cc1cc[n+](CC(=O)c2ccc(NC(=O)c3ccccc3)cc2)c2ccccc12 | i | i | i | i | · | · | · | ·
COc1ccc(Cl)cc1NC(=O)CN(C)C1CCCCC1 | i | i | i | i | i | i | -1 | -10
O=C(Cc1cccc(NC(=O)C2CCN(C(=O)CCc3ccccc3)CC2)c1)Nc1cccc(C(=O)N2CCCC2)c1 | · | · | · | i | · | · | · | ·
CC(=O)c1cccc(NC(=O)c2ccc(CN3CCc4ccccc4C3)cc2)c1 | i | i | i | i | 20%* | i | -0.96 | -11
Cn1c(CN2CCCCC2)nc2cc(NC(=O)c3ccc(Cl)cc3)ccc21 | i | 100* | i | i | 23%* | i | -1.2 | -3
O=C(c1sc2cccc(Cl)c2c1Cl)N1CCN(CCc2ccccn2)CC1 | i | i | i | i | · | · | · | ·
CCN(c1cccc(C(F)(F)F)c1)S(=O)(=O)c1ccc2c(c1)CCN2C(C)=O | i | 25* | i | · | 18%* | i | -0.86 | -6
Cc1nc2ccc(Br)cc2c2c1CC(CBr)O2 (stereo not given) | i | i | i | i | · | · | · | ·
COc1ccc(N(CC(=O)NCCSCc2ccccc2Cl)S(C)(=O)=O)cc1Cl | i | i | i | i | · | · | · | ·
O=C1C=C(c2ccccc2)C(c2ccccc2)C1O (stereo not given) | · | · | · | i | · | · | · | ·
COC(=O)Cn1c(CN(C)Cc2ccccc2)nc2c1c(=O)n(C)c(=O)n2C | i | i | i | i | · | · | · | ·

From PubChem
